# Values of other authors as cited in PubChem BioAssay AID977610 (Shanghai Institute of Organic Chemistry, 2013).
# Out of some 3,600 compounds screened, about 3,600 (100%) were called active. The limit is not given here; nearly all actives have Ki up to about 18000 µM. So high a share suggests a set chosen from earlier hits. The list shows a part of the results. Numbered stars: 1 amine (or outer) side, 2 acyl side, 3 side chain; on linkers, the order of the positions; unused ones are H or OH. Square brackets hold non-standard residues; d marks the D form. Peptide text beside a SMILES is read from it. LeuΨ(S-CHOHCH2)Ala = CC(C)C[C@H](N[*:1])[C@@H](O)C[C@@H](C)C(=O)[*:2]; Orn(CH(NH2)2) = NC(N)NCCC[C@H](N)C(=O)O; Sta = CC(C)C[C@H](N)[C@@H](O)CC(=O)O
# Assay: PubChem AID 977610
# Conditions: PDB protein-ligand complexes, literature Ki
structure (smiles),measurement,setting,value
O=[N+]([O-])c1cccc2ncccc12,Ki,"protein: PDE10A2, PDB entry 4lm1",590 µM (active)
Nc1nc(N)c2cc(CNc3cc(Cl)ccc3Cl)cnc2n1,Ki,"protein: Dihydrofolate reductase(Q35S, N64F mutants), PDB entry 3oaf",0.0016 µM (active)
same,Ki,"protein: human Dihydrofolate reductase, DHFR, PDB entry 4g95",0.0244 µM (active)
CC[C@H](C)[C@H](NC(=O)[C@H](CCC(=O)O)NC(=O)[C@H](CCC(=O)O)NC(=O)[C@@H](NC(=O)[C@@H](N)CCCCN)[C@@H](C)O)C(=O)N[C@@H](CO)C(=O)N[C@@H](CCC(=O)O)C(=O)N[C@H](C(=O)N[C@@H](CC(N)=O)C(=O)N[C@@H](CC(C)C)[C@@H](O)CC(=O)N[C@H](C(=O)N[C@@H](C)C(=O)N[C@@H](CCC(=O)O)C(=O)N[C@@H](Cc1ccccc1)C(=O)O)C(C)C)C(C)C (H-KTEEISEVN[Sta]VAEF-OH),Ki,"protein: Memapsin 2(?-secretase 1), PDB entry 1xn3",0.04 µM (active)
CC[C@H](C)[C@H](NC(=O)[C@H](CO)NC(=O)[C@H](CCCCNC(C)=O)NC(=O)[C@H](Cc1ccccc1)NC(=O)[C@@H](NC(=O)[C@H](CCC(=O)O)NC(=O)[C@H](Cc1ccc(O)cc1)NC(=O)[C@@H](NC(=O)[C@@H](N)CCCNC(N)N)[C@@H](C)O)[C@@H](C)O)C(=O)N[C@@H](CCSC)C(=O)N[C@@H](CCCCN)C(=O)N[C@@H](CCCCN)C(=O)N[C@@H](CO)C(=O)O (H-[Orn(CH(NH2)2)]TYETFK(Ac)SIMKKS-OH),Ki,"protein: Bromodomain-containing protein 4, PDB entry 2lsp",274 µM (active)
CC(C)C[C@H](NC(=O)[C@H](CC(N)=O)NC(=O)[C@@H](NC(=O)[C@H](CCC(=O)O)NC(=O)[C@H](CO)NC(=O)[C@H](Cc1c[nH]c2ccccc12)NC(=O)[C@@H](N)Cc1c[nH]c2ccccc12)C(C)C)[C@@H](O)C[C@@H](C)C(=O)N[C@@H](C)C(=O)N[C@@H](CCC(=O)O)C(=O)N[C@@H](Cc1ccccc1)C(=O)O (H-WWSEVN[LeuΨ(S-CHOHCH2)Ala]AEF-OH),Ki,"protein: Memapsin 2(?-secretase 1), PDB entry 1xn2",3e-05 µM (active)
O=c1ccn([C@H]2C[C@H](O)[C@@H](CNC(c3ccccc3)c3ccccc3)O2)c(=O)[nH]1,Ki,"protein: Deoxyuridine 5'-triphosphate nucleotidohydrolase, putative, PDB entry 3t64",0.2 µM (active)
O=c1ccn([C@H]2C[C@H](O)[C@@H](CNC(c3ccccc3)(c3ccccc3)c3ccccc3)O2)c(=O)[nH]1,Ki,"protein: Deoxyuridine 5'-triphosphate nucleotidohydrolase, putative, PDB entry 3t60",0.2 µM (active)
Cn1ccnc1[C@@H](NC[C@H]1O[C@@H](n2ccc(=O)[nH]c2=O)C[C@@H]1O)c1ccccc1,Ki,"protein: Deoxyuridine 5'-triphosphate nucleotidohydrolase, putative, PDB entry 3t6y",3 µM (active)
CN(C[C@H]1O[C@@H](n2ccc(=O)[nH]c2=O)C[C@@H]1O)C(c1ccccc1)c1ccccc1,Ki,"protein: Deoxyuridine 5'-triphosphate nucleotidohydrolase, putative, PDB entry 3t70",0.5 µM (active)
COC(=O)N[C@H](C(=O)N/[N+](=C\c1ccc(C2=CCSC2)cc1)CCC[C@@]1(O)Cc2ccc(cc2)C/C=C\CNC(=O)[C@H](C(C)C)NC1=O)C(C)(C)C,Ki,"protein: HIV-1 protease, PDB entry 4cpu",0.0295 µM (active)
COC(=O)N[C@H](C(=O)N/[N+](=C\c1ccc(-c2ccsc2)cc1)CCC[C@@]1(O)Cc2ccc(cc2)CC/C=C\NC(=O)[C@H](C(C)C)NC1=O)C(C)(C)C,Ki,"protein: HIV-1 protease, PDB entry 4cpw",0.0315 µM (active)
CC(C)CN(C[C@@H](O)[C@H](Cc1ccccc1)N[C@@H](O)O[C@H]1CO[C@H]2OCC[C@H]21)S(=O)(=O)c1ccc(C(=O)O)cc1,Ki,"protein: Protease, PDB entry 4i8w",1.27e-05 µM (active)
CCOP(=O)(COc1ccc(C[C@H](NC(=O)O[C@H]2CO[C@H]3OCC[C@H]32)[C@H](O)CN(CC(C)C)S(=O)(=O)c2ccc(OC)cc2)cc1)OCC,Ki,"protein: HIV-1 Protease, PR1 E35EE (VPR1), PDB entry 4m8y",0.00011 µM (active)
same,Ki,"protein: HIV-1 Protease, PR2 (VPR2), PDB entry 4m8x",6.3e-05 µM (active)
CC(C)CN(C[C@@H](O)[C@H](Cc1ccccc1)NC(=O)O[C@H]1CO[C@H]2OCC[C@H]21)S(=O)(=O)c1ccc(C(N)=O)cc1,Ki,"protein: Protease, PDB entry 4i8z",8.9e-06 µM (active)
NC1NC(=O)c2[nH]cc(CN3C[C@H](CO)[C@@H](O)C3)c2N1 (stereo partly drawn),Ki,"protein: Purine nucleoside phosphorylase (W16Y, W94Y, W178Y, H257W mutation), PDB entry 4eb8",0.000151 µM (active)
NC1N[C@@](c2cccc(-c3cncnc3)c2)(c2ccnc(C(F)F)c2)c2cccc(F)c21 (stereo partly drawn),Ki,"protein: BETA-SECRETASE 1, PDB entry 4b05",0.0261 µM (active)
CCC(CC)O[C@@H]1CC(C(=O)O)=C[C@H](N)[C@H]1NC(C)=O,Ki,"protein: Neuraminidase, PDB entry 4ks1",0.0015 µM (active)
CCC(CC)O[C@@H]1C=C(C(=O)O)C[C@H](NC(N)N)[C@H]1NC(C)=O,Ki,"protein: Neuraminidase, PDB entry 4ks2",0.00046 µM (active)
Cc1onc(-c2ccccc2Cl)c1C(=O)NCC(=O)O,Ki,"protein: AmpC beta-lactamase, PDB entry 4kz5",10000 µM (active)
C[C@@H](O)c1nc2cnc3[nH]ccc3c2n1C1CCC(C#N)CC1 (stereo partly drawn),Ki,"protein: Tyrosine-protein kinase JAK1, PDB entry 4ivb",0.0019 µM (active)
same,Ki,"protein: Tyrosine-protein kinase JAK2, PDB entry 4iva",0.0684 µM (active)
C[C@@H](O)c1nc2cnc3[nH]ccc3c2n1C1CCC(CC#N)CC1 (stereo partly drawn),Ki,"protein: Tyrosine-protein kinase JAK1, PDB entry 4ivc",0.0001 µM (active)
COc1ccc(C2CCCC3N=C(Nc4ccc(N5CCN(C)CC5)cc4)NN32)cc1 (stereo not drawn),Ki,"protein: Tyrosine-protein kinase JAK2, PDB entry 4jia",0.0006 µM (active)
CC(=O)N[C@H]1[C@H]([C@H](O)[C@H](O)CO)OC(C(=O)O)C[C@@H]1NC(N)N (stereo partly drawn),Ki,"protein: Human Sialidase Neu2, PDB entry 2f0z",17 µM (active)
CC(=O)N[C@H]1[C@H]([C@H](O)[C@H](O)CO)OC(C(=O)O)C[C@@H]1O (stereo partly drawn),Ki,"protein: Trypanosoma cruzi trans-sialidase, PDB entry 1ms0",1230 µM (active)
same,Ki,"protein: human cytosolic sialidase Neu2, PDB entry 1vcu",140 µM (active)
CC(=O)N[C@H]1[C@H]([C@H](O)[C@H](O)CO)O[C@@H](C(=O)O)C[C@@H]1N=C(N)N,Ki,"protein: Neuraminidase from the B-Lyon-CHU-15.216-2011 virus, PDB entry 4cpz",0.0209 µM (active)
CCC(CC)(NC(=O)C(C)C)C(=O)N[C@@H](CCCNC(N)N)C(=O)NC1(C(=O)NC(c2ccc(F)cc2)c2ccc(F)cc2)CCCC1,Ki,"protein: WD repeat-containing protein 5, PDB entry 4gm8",0.001 µM (active)
CCC(CC)(NC(=O)C(C)C)C(=O)N[C@@H](CCCNC(N)N)C(=O)NC1(C(=O)NC(c2ccccc2)c2ccccc2)CCCC1,Ki,"protein: WD repeat-containing protein 5, PDB entry 4gm3",0.001 µM (active)
C[C@](COC(=O)CCCCC(=O)O)([C@@H](NCCC=O)C(=O)O)S(=O)O,Ki,"protein: SHV-1 beta-lactamase, PDB entry 4mbf",1.7 µM (active)
C[C@H](C(=O)O)c1ccc2c(c1)[nH]c1ccc(Cl)cc12,Ki,"protein: E. coli sliding clamp, DNA polymerase III subunit beta, PDB entry 4mjr",283 µM (active)
